Source: PubChem BioAssay
TDP1 cell noCPT: qHTS for Inhibitors of human tyrosyl-DNA phosphodiesterase 1 (TDP1): qHTS in cells in absence of CPT; 420,000 tested, 15% active; AID 686978, 2013; Potency, µM (doses to about 46.2 µM), for the others: at the top dose activity change, negative = growth inhibition, most hits filed as inhibitors; DT40 Tdp1-/- hTDP1 cells, no CPT, ATP luminescence, 48 h; further: potency means the concentration at half of the fitted maximal effect; nearly all actives have a fitted effect of over 55% in size
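Camptothecin absent (DMSO only). Human TDP1-complemented DT40 knockout cells, 400 cells/well, 37 °C for minimum 48 hr; ATP measured via CellTiter-Glo, 30 min dark incubation, luminescence.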
HT1080NT lethal: qHTS for induction of synthetic lethality in tumor cells producing 2HG: qHTS for the HT-1080-NT fibrosarcoma cell line | 360,000 tested, 1.6% active | Potency, µM (titrated, usually from 46.1 µM), for the others: at the top dose activity, negative = less viability, hits mostly cytotoxic | AID 686970, 2013 | HT-1080-NT fibrosarcoma viability, CellTiter-Glo ATP luminescence, 48 h;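 further: NT is the 2HG producing partner of a matched IDH1 knockdown line; potency means the concentration at half of the fitted maximal effect; 0% = DMSO-treated cells and -100% = media-only wells without cells; nearly all actives have a fitted effect of over 55% in size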
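HT-1080-NT fibrosarcoma cells (2HG-overproducing), 750 cells/well in RPMI with 5% FBS, dosed after 2 h and incubated 48 h at 37C. CellTiter-Glo luminescence normalized to DMSO and no-cell wells; concentration-response curves fitted and classed.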
DT40 TDP1 CPT: qHTS for Inhibitors of human tyrosyl-DNA phosphodiesterase 1 (TDP1): qHTS in cells in presence of CPT. chicken DT40 Tdp1-/-;hTDP1 cells + 20 nM CPT, ATP luminescence, 48 h. Potency, µM (titrated, usually from 46.2 µM), for the others: at the highest dose activity change, negative = growth inhibition, hits mostly inhibitors. 420,000 tested, 12% active. AID 686979, 2013; further: potency means the concentration at half of the fitted maximal effect; nearly all actives have a fitted effect of over 55% in size
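Cell growth measured by CellTiter-Glo luminescence after a minimum 48 h, 37 C compound exposure with 20 nM CPT in Tdp1-knockout DT40 cells stably expressing hTDP1, seeded 400/well; qHTS titration format.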
HT1080 IDH1KD tx: qHTS for induction of synthetic lethality in tumor cells producing 2HG: qHTS for the HT-1080-IDH1KD cell line | HT-1080 IDH1 knockdown viability, ATP luminescence, 48 h | Potency, µM (series often up to 46.1 µM), for inactives: top-dose activity, negative = toxicity, hits mostly cytotoxic | 360,000 tested, 2% active | AID 686971, 2013;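 further: potency means the concentration at half of the fitted maximal effect; 0% = DMSO wells and -100% = cell-free medium wells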
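After a 2 h attachment period, IDH1KD HT-1080 cells took pin-transferred compound for 48 h at 37 °C; ATP-based luminescence after 10 min room-temperature reagent incubation reported viability.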
IL1B secr inh: qHTS for Inhibitors of Inflammasome Signaling: IL-1-beta AlphaLISA Primary Screen; THP-1 LPS/ATP IL-1B secretion, AlphaLISA, 16 h; hits give low values; activity change, % at 57.5 µM; 360,000 tested, 4.7% active; AID 743279, 2014; in the data active means activity change below about -50%; inconclusive means mostly about -30% to -49%
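Secreted IL-1B measured by AlphaLISA bead assay after 16 h compound exposure of THP-1 cells; compounds (final up to 57.5 uM) added 1 h before LPS (250 ng/mL) and ATP (1.25 mM) stimulation; lower signal means less secretion.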
Starred values were filed as active, the others as inactive; ? = inconclusive; . = not tested or not shown; [ ] = another dose, or the depositor's remark. An excerpt weighted towards active compounds, which were near 19% of everything screened. Unless noted, the call rests on the fitted dose curve; in most records, active means well fitted curve in the direction sought with a large enough effect; inconclusive means small, poorly fitted or top-dose-only effect, or another doubt; inactive means no such curve, though single readings can be large; an effect the other way counts as inactive or inconclusive. Unless noted, on the % scale 0 is the no-effect control and ±100 the full control effect.

SMILES | TDP1 cell noCPT | HT1080NT lethal | DT40 TDP1 CPT | HT1080 IDH1KD tx | IL1B secr inh
O=C(Nc1ccc(F)cc1Cl)C1Cc2ccccc2N1C(=O)c1ccccc1 (stereo unspecified) | -22% | . | -5% | . | .
O=C1c2ccccc2S(=O)(=O)c2cc(N3CCOCC3)ccc21 | 21µM* | -1% | 12µM* | -8% | ?
CCn1ccc2c(OCC(=O)Nc3ccccc3C(F)(F)F)cccc2c1=O | 21µM* | . | 15µM* | . | .
O=C(NCC(c1ccco1)N1CCc2ccccc21)c1cccc([N+](=O)[O-])c1 (stereo unspecified) | 21µM* | -22% | 16µM* | -17% | -4
CCN(CC)CCN(CC)c1ccc(/C=C/c2ccnc3ccccc23)cc1 | 4.5µM* | . | -91% | . | .
O=C(OCC(=O)c1c[nH]c2ccccc12)c1cc2ccccc2cc1O | -24% | -22% | -16% | -27% | 13
Cc1ccccc1-c1nc(NC2CC2)c2ccccc2n1 | -27% | . | ? | . | .
CC(C)C(=O)NNC(=O)CSc1nnnn1C(C)C | -8% | 7% | 4% | 1% | 1
Cc1ccc(-c2noc(C3CCCN(C(=O)c4ccc(C(C)(C)C)cc4)C3)n2)o1 (stereo unspecified) | 18µM* | ? | ? | ? | -28
COCCNC(=O)C1(C)CCCN(C(=O)c2cccc(OC(F)(F)F)c2)C1 (stereo unspecified) | -12% | 10% | 10% | 25% | -3
CCC(C(=O)NN1C(=O)c2ccccc2C1=O)c1ccccc1 (stereo unspecified) | 19% | 4% | 1% | 4% | 18
Cc1ccc(C(=O)NCc2ccc3c(c2)OCO3)c(Cl)c1 | -3% | 1% | -19% | 0% | -24
COc1ccc(C(=O)C[C@@H]2OC3CCCCC3N2S(=O)(=O)c2ccc(C)cc2)cc1OC (stereo partly specified) | 16µM* | 0% | 16µM* | -6% | -11
CC1CCN(c2nc3c(c(=O)n(C)c(=O)n3C)n2CCSc2ncccn2)CC1 | ? | 3% | ? | 11% | 20
CC(C)[C@H](NC(=O)c1ccco1)C(=O)Nc1ccc(N2CCCCCC2)cc1 | -2% | 6% | 0% | 12% | -4
O=C(CCCCCn1c(=S)[nH]c2cc3c(cc2c1=O)OCO3)N1CCN(C2CCCCC2)CC1 | ? | -4% | ? | 0% | -74*
COc1ccc(CCNC(=O)C2CCN(C(=O)c3ccc([N+](=O)[O-])cc3)CC2)cc1 | -4% | 13% | -11% | 12% | -23
Cc1cc(C(=O)CSc2nc(N)cc(N)n2)c(C)n1-c1cccc(C(F)(F)F)c1 | ? | 0% | 23µM* | -1% | -11
CC(C)c1ccc2[nH]c3c(c2c1)CCC/C3=N\NC(=O)c1ccncc1 | 18µM* | ? | 23µM* | ? | -53*
COc1ccc(NC(=O)C(Cc2c[nH]c3ccccc23)NC(=O)OC(C)(C)C)cc1 (stereo unspecified) | -23% | . | ? | . | .
COc1c(Cl)cnn(-c2ccccc2)c1=O | -7% | 8% | 7% | 4% | -75*
O=C(CSc1nnc(CCc2nc3ccccc3[nH]2)n1-c1ccccc1)NCc1ccccc1 | ? | 2% | -22% | 10% | -2
O=c1[nH]/c(=C/c2ccc3c(c2)OCO3)c(=O)[nH]/c1=C/c1ccc2c(c1)OCO2 | -9% | . | -2% | . | .
Cn1c(=N)n(CC(=O)c2ccc(F)cc2)c2ccccc21 | 13µM* | -16% | 16µM* | -17% | 2
COc1ccc(OCCN2CCC(C(=O)NC(c3ccc(OC)cc3)c3ccccn3)CC2)cc1 (stereo unspecified) | -23% | -5% | -14% | -2% | -8
SMILES | TDP1 cell noCPT | HT1080NT lethal | DT40 TDP1 CPT | HT1080 IDH1KD tx | IL1B secr inh
CC1=C(c2ccc(C(C)C)cc2)S(=O)(=O)N=C1N1CCN(c2ccccc2F)CC1 | 18µM* | . | ? | . | .
O=C(COc1ccc(Cl)cc1)Nc1sc2c(c1C(=O)Nc1cccc(Cl)c1)CCCC2 | 7.3µM* | . | 18µM* | . | .
O=C(CCc1ccccc1)NCC(c1ccco1)N1CCc2ccccc21 (stereo unspecified) | 4.1µM* | 6.5µM* | 4.6µM* | 5.2µM* | -7
CCOc1ccc(C(=O)NC(=S)N(Cc2ccccc2)Cc2ccccc2)cc1 | ? | ? | 21µM* | ? | 1
COc1ccc(Cc2c(-c3ccc(C)cc3)nc3c4ccccc4ccn23)c(C)c1 | ? | -28% | ? | -24% | -18
CC(CNCCCn1ccc(NC(=O)OCc2ccccc2)nc1=O)c1ccccc1 (stereo unspecified) | ? | -7% | 23µM* | -18% | ?
COc1ccc(C(NC(=O)C2CCN(CCCOc3ccccc3)CC2)c2ccccn2)cc1 (stereo unspecified) | -17% | 4% | -25% | -1% | -13
CCc1nc2c(OCCc3cccc(OC)c3)cccn2c1N(C=O)Cc1ccccc1 | ? | -5% | ? | -15% | ?
CCCc1ccc(-c2csc(NC(=O)C3=COCCO3)n2)cc1 | ? | -3% | -25% | -20% | 26
C[n+]1c2n(c3ccccc31)N=C(c1ccc(Cl)cc1)CS2 | 0.92µM* | ? | 1.2µM* | ? | -74*
CCN(CC)S(=O)(=O)c1ccc(C(=O)N2CCN=C2SCc2cccnc2)cc1 | -20% | 1% | -20% | -1% | -20
COc1cc(O)c(C(=O)/C=C/c2ccccc2)c(OC)c1 | 18µM* | ? | 15µM* | ? | -106*
Cc1ccccc1NC(=O)NC1CCCc2ccccc21 (stereo unspecified) | 11% | 7% | -29% | 2% | 40
CN[C@H](C)C(=O)NC[C@H]1O[C@@H](n2cc(C)c(=O)[nH]c2=O)C[C@@H]1O | -89% | -3% | -84% | -15% | 36
COc1ccc(C(C(=O)Nc2ccc(F)cc2)N2CCN(c3cccc(C(F)(F)F)n3)CC2)cc1 (stereo unspecified) | ? | -3% | ? | -5% | ?
Cc1ccccc1Nc1cc(=O)oc2ccccc12 | 21µM* | -12% | 12µM* | -25% | -13
COC(=O)C1CCN(C(=O)c2ccc(Cl)c(S(=O)(=O)NCc3cccnc3)c2)CC1 | -26% | 3% | -5% | 2% | -6
C[C@]12c3[nH]c4ccc(Cl)cc4c3CCN1C(=O)[C@@H](CC(=O)NCC13CC4CC(CC(C4)C1)C3)C[C@@H]2C(=O)N1CCCCC1 | 16µM* | 4% | 16µM* | 8% | -60*
Cc1cccc(Cn2c(C(C)O)nc3ccccc32)c1 (stereo unspecified) | -24% | -10% | -9% | -10% | 16
CC1=C(C(=O)OCc2ccc3c(c2)OCO3)C(c2ccccc2OCc2ccccc2)NC(=O)N1 (stereo unspecified) | 26µM* | ? | ? | ? | -50*
